Data reported in the supplement of paper PMC6607015.
Structures can show the parent of a compound that is named as a salt.

Columns and labels:
Conditions in all cases: compound concentration in added solution (µM; 5 µl added to 20 µl cells): 10; 18 h
A431 [1] = assay: LBPA endosome anti-LBPA integrated intensity (sum per cell), Z-score; higher = more LBPA staining
Outline: (§1)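 Reported values are Z-scores from AcuityXpress normalisation of per-cell integrated LBPA or filipin staining. HeLa MZ or A431 cells (3,500/well in 20 µl) were seeded onto 5 µl of 10 µM compound solution in duplicate 384-well plates, incubated 18 h, fixed in 4% PFA, stained and imaged at 20×. MetaXpress segmentation measured the intensity over the whole cell or within LBPA endosomes.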

HeLa MZ [2] = assay: as above
Outline: as §1

A431 [3] = assay: whole-cell filipin (free cholesterol) integrated intensity, Z-score; higher = more cholesterol staining
Outline: as §1

HeLa MZ [4] = assay: as above
Outline: as §1

A431 [5] = assay: filipin (cholesterol) integrated intensity within LBPA endosomes, Z-score; higher = more cholesterol in LBPA endosomes
Outline: as §1

HeLa MZ [6] = assay: as above
Outline: as §1

Row | Compound | LBPA endosome anti-LBPA integrated intensity (z-score) (A431 [1]) | LBPA endosome anti-LBPA integrated intensity (z-score) (HeLa MZ [2]) | whole-cell filipin (z-score) (A431 [3]) | whole-cell filipin (z-score) (HeLa MZ [4]) | filipin (z-score) (A431 [5]) | filipin (z-score) (HeLa MZ [6])
1 | CN1CCC(=C2c3ccccc3CC(=O)c3sccc32)CC1 [Ketotifen fumarate] | 0.0746 | 0.508 | 0.273 | -0.159 | 0.289 | 0.175
2 | CN(C)CCC(c1ccc(Br)cc1)c1ccccn1 (configuration not stated) [Brompheniramine maleate] | -0.686 | -0.0361 | -0.609 | -0.596 | -0.344 | 0.233
3 | CCn1cc(C(=O)O)c(=O)c2cc(F)c(N3CCNCC3)nc21 [Enoxacin] | -0.309 | -0.0536 | 0.119 | 0.315 | -0.364 | -0.345
4 | C=CC[N@@+]12CC[C@@]34c5ccccc5N5/C=C6/[C@H]7C[C@H]8[C@@]9(CC[N@@+]8(CC=C)C/C7=C/CO)c7ccccc7N(/C=C(/[C@@H](C[C@@H]31)/C(=C\CO)C2)[C@H]54)[C@@H]69 [Alcuronium chloride] | -0.441 | -0.288 | 0.269 | 2.33 | -0.417 | -0.254
5 | O=C1c2c(O)cccc2Cc2cccc(O)c21 [Anthralin] | -0.344 | 0.592 | 0.169 | 2.01 | -0.334 | -0.134
6 | CN(C)CCOC(=O)COc1ccc(Cl)cc1 [Meclofenoxate hydrochloride] | -0.454 | -0.858 | -0.411 | -0.563 | -0.417 | -0.533
7 | CCN1CCCC(OC(=O)C(c2ccccc2)c2ccccc2)C1 (configuration not stated) [Piperidolate hydrochloride] | 1.4 | 1.47 | 1.77 | 1.11 | 1.7 | 0.861
8 | Cc1c(O)c(=O)n(-c2ccccc2)n1C [Antipyrine, 4-hydroxy] | -0.407 | -0.193 | -0.48 | 0.114 | -0.485 | -0.43
9 | COc1ccc(-c2cc(=S)ss2)cc1 [Anethole-trithione] | -0.536 | -0.179 | -0.0973 | 0.207 | -0.447 | -0.257
10 | Fc1ccc(C(c2ccc(F)cc2)N2CCN(C/C=C/c3ccccc3)CC2)cc1 [Flunarizine dihydrochloride] | 0.53 | -0.311 | 0.301 | -0.958 | 0.627 | 0.163
11 | NC(=O)N/N=C/c1ccc([N+](=O)[O-])o1 [Nitrofural] | -0.562 | -0.605 | -0.633 | -0.478 | -0.506 | -0.689
12 | C[n+]1ccccc1/C=N/O [Pralidoxime chloride] | -0.559 | -0.678 | -0.432 | -0.212 | -0.503 | -0.574
